We go through 5 compounds from PubChem BioAssay.

The source made the active and inactive calls.

The nature of experiment [1]: optical density shifts of acrAB sulA E. coli – strain DRC41, OD650, 48 h, E. coli filamentation inducer project, primary screen (AID 1152).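 Also: E. coli MC1000 strain DRC41 lacking acrAB efflux pump and sulA.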 Particulars: higher = more signal, called active from +8 up or from −8 down.
Experiment [2] can be described thus: probe aLefty1 binding on compound microarray – biochemical, small-molecule microarray, 635/667 nm fluorescence, primary screen (AID 1153).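 Also: score merges spot fluorescence with signal-to-noise ratio from the scanned slide images.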 As to conditions: higher = more signal.
Experiment [3] can be described thus: plasmodial surface anion channel blockers, osmotic lysis – cell-based, P. falciparum Indochina, OD700, 1 h, primary screen (AID 1154). Particulars: P. falciparum Indochina infected RBC osmotic lysis, higher = more signal, called active from +8 up or from −8 down.
Experiment [4] is described as follows: plasmodial surface anion channel blockers, osmotic lysis – cell-based, P. falciparum Indochina, OD700, 2 h, primary screen (AID 1155).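 Also: lysis reports solute entry through the parasite surface anion channel PSAC.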 Particulars: P. falciparum Indochina infected erythrocytes, higher = more signal, called active from +8 up or from −8 down.
Experiment [5] in a line: changes in parasitized red cell lysis, either direction – P. falciparum Indochina, OD700, 3 h, PSAC antagonist project, primary screen (AID 1156). Particulars: P. falciparum-infected erythrocytes, osmotic lysis, higher = more signal, called active from +8 up or from −8 down.
The nature of experiment [6]: plasmodial surface anion channel blockers, osmotic lysis – cell-based, P. falciparum Indochina, OD700, 18 h, primary screen (AID 1157). Particulars: P. falciparum Indochina infected erythrocytes, osmotic lysis OD700, 18 h; higher = more signal, called active from +8 up or from −8 down.
A short description of experiment [7]: S6 kinase pathway phospho-S6 level changes – cell-based, A549, cytoblot, luminescence, serum-stimulated, primary screen (AID 1158).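 Also: serum-stimulated A549 lung adenocarcinoma cells; signal is phosphorylated S6 detected by cytoblot immunostaining with HRP secondary.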 Particulars: 5 h, higher = more signal.
Experiment [8] has as its target NADPH oxidase 2 (Homo sapiens) (UniProt P04839). Put plainly: compounds shifting NOX2 Amplex Red fluorescence – cell-based, HEK293-NOX2, PMA-stimulated, NOX inhibitor project, primary screen (AID 1159). Also: test concentration not given here. Particulars: 45 min, higher = more signal, called active from +8 up or from −8 down.
The target of experiment [9] is NADPH oxidase 4 (Homo sapiens) (UniProt Q9NPH5). As to the kind of experiment: compounds shifting NOX4 Amplex Red fluorescence – cell-based, HEK293-NOX4, tetracycline-induced, NOX inhibitor project, primary screen (AID 1160). As to conditions: HEK293-NOX4, Amplex Red H2O2 fluorescence, 45 min; higher = more signal, called active from +8 up or from −8 down.
Chain of NADPH oxidase 4 (Homo sapiens) (Q9NPH5 whole entry, looked up): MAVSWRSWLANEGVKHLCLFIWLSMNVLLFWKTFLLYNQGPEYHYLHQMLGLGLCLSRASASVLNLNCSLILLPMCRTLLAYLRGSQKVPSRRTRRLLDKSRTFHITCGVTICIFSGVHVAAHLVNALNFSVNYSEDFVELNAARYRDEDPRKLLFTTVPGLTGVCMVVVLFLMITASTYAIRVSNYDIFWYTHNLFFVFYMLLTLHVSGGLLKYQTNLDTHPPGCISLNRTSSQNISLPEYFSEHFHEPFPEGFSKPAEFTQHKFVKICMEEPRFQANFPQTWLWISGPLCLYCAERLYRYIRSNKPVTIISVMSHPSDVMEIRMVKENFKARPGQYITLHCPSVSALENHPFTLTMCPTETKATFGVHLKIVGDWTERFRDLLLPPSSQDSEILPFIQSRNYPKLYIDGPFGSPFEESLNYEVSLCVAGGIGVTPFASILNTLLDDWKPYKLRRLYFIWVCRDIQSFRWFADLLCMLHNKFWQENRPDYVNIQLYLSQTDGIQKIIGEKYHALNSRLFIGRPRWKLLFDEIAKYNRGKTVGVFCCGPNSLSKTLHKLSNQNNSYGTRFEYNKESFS
The target in experiment [10] is NADPH oxidase 5 (Homo sapiens) (UniProt Q96PH1). As to the kind of experiment: compounds shifting NOX5 Amplex Red fluorescence – cell-based, HEK293-NOX5, NOX inhibitor project, primary screen (AID 1161). As to conditions: HEK293-NOX5, ionomycin, 45 min, higher = more signal.
Chain of NADPH oxidase 5 (Homo sapiens) (Q96PH1 whole entry, looked up): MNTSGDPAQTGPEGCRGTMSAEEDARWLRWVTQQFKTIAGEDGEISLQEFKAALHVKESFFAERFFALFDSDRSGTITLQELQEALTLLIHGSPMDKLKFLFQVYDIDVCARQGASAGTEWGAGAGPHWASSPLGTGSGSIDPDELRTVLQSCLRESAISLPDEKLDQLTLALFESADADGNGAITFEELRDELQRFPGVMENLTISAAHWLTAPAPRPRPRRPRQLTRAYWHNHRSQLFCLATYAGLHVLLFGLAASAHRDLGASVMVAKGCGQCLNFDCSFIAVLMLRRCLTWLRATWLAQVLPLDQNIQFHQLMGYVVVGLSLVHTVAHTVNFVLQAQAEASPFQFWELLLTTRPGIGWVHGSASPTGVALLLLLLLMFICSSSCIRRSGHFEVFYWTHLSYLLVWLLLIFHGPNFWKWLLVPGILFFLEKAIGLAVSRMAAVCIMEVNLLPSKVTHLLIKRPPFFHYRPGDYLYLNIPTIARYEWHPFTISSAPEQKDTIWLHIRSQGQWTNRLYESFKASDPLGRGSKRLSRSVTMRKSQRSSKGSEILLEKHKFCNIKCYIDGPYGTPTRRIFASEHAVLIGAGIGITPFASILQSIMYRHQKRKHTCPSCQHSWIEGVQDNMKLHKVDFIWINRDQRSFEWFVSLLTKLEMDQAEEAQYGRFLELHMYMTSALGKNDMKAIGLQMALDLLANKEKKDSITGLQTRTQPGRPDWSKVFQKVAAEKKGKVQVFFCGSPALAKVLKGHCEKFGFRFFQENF
A short description of experiment [11]: compound effects on lung adenocarcinoma cell viability – A549, calcein-AM fluorescence, 48 h, basal, profiling panel (AID 1162). Also: test concentration not given here. As to conditions: higher = more signal.
A short description of experiment [12]: compound effects on differentiated 3T3-L1 adipocyte viability – cell-based, 3T3-L1 adipocytes, calcein-AM fluorescence, 48 h, basal, profiling panel (AID 1163). Also: test concentration not given here. As to conditions: 3T3-L1 adipocytes viability, higher = more signal.
Experiment [13] can be described thus: compound effects on hepatocellular carcinoma cell viability – HepG2, calcein-AM fluorescence, 48 h, basal, profiling panel (AID 1164). Also: test concentration not given here. As to conditions: higher = more signal.
Experiment [14] can be described thus: compound effects on multiple myeloma cell viability – MM1S, calcein-AM fluorescence, 48 h, basal, profiling panel (AID 1165).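 Also: viability of MM1S multiple myeloma cells under basal unstimulated conditions; test concentration not given here.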 Particulars: higher = more signal.
Experiment [15] in a line: calcein-AM signal in unstimulated myeloma cells – cell-based, calcein-AM fluorescence, 48 h, PK04 Diversity Set, profiling panel (AID 1166).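 Also: cells grown under basal conditions without added stimulus; test concentration not given here.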 Particulars: RPMI8226 myeloma viability, higher = more signal.
Experiment [16] in a line: JC-1 mitochondrial signal, unstimulated HepG2 cells – cell-based, JC-1 fluorescence, 24 h, 100 nL compound, profiling panel (AID 1167). Also: test concentration not given here. As to conditions: HepG2 mitochondrial potential, higher = more signal.
Experiment [17] in a line: JC-1 mitochondrial signal, unstimulated adipocytes – cell-based, JC-1 fluorescence, 3T3-L1 adipocytes, 24 h, 100 nL compound, profiling panel (AID 1168). Also: test concentration not given here. As to conditions: JC-1 mitochondrial fluorescence, higher = more signal, called active from +8 up or from −8 down.
Experiment [18] can be described thus: JC-1 mitochondrial signal, unstimulated myeloma cells – cell-based, JC-1 fluorescence, RPMI8226, 24 h, 100 nL compound, profiling panel (AID 1169). Also: test concentration not given here. Particulars: JC-1 mitochondrial potential fluorescence, higher = more signal.
Experiment [19] in a line: JC-1 mitochondrial signal, unstimulated MM1S myeloma – cell-based, JC-1 fluorescence, 24 h, 100 nL compound, profiling panel (AID 1170). Also: test concentration not given here. Particulars: MM1S mitochondrial potential, higher = more signal.
Experiment [20] in a line: resazurin metabolic signal in A549 cells – cell-based, resazurin fluorescence, 24 h, PK04 Diversity Set, profiling panel (AID 1171). Also: test concentration not given here. Particulars: A549 viability, higher = more signal, called active from +8 up or from −8 down.

Chain of NADPH oxidase 2 (Homo sapiens) (P04839 whole entry, looked up): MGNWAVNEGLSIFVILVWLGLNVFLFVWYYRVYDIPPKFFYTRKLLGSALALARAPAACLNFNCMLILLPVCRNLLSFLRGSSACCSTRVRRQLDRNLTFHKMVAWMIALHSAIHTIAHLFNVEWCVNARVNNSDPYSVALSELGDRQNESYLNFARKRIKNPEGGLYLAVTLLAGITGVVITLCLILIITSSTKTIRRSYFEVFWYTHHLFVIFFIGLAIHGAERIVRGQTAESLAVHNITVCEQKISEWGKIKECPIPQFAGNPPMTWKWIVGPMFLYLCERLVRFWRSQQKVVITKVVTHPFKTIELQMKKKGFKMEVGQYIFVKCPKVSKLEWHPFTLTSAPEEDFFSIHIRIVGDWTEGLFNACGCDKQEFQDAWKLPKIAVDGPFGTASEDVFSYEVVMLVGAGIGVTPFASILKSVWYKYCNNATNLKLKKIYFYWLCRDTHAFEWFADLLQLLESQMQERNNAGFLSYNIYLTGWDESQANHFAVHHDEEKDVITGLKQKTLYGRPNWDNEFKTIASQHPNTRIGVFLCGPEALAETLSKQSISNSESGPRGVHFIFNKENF

As for `C[C@@H](c1ccccc1)N1C(=O)[C@H]2[C@H]3[C@H](O)C=CC(=O)[C@@H]3CC[C@H]2C1=O`, the z-score is -0.0347 (inactive) in experiment [1]; -0.352 (inactive) in [3]; 0.101 (inactive) in experiment [4]; -0.555 (inactive) in experiment [5]; -0.284 (inactive) in experiment [6]; 0.674 in [7]. In addition, the z-score in experiment [8] was 1.56 (inactive); in experiment [9] it was -0.0276 (inactive); in experiment [10], -0.276; in [11], -0.0257; in experiment [12] it was 0.0344; in experiment [13], 0.628. Besides, the z-score is -0.438 in experiment [14]; -0.136 in experiment [15]; 0.457 in experiment [16]; 0.715 (inactive) in experiment [17]; 0.04 in experiment [18]; 0.711 in experiment [19]. Besides, the z-score in [20] is 0.165 (inactive). In experiment [2], the composite z-score is -0.193.
Consider `O=C(CS)NCCCCCNC(=O)[C@H]1C[C@H]2C(=O)N3CCC[C@H]3C(=O)N2[C@H]1c1cccc(OCCO)c1`, for which the z-score in experiment [1] was -0.0612 (inactive); in experiment [3], 3.12 (inactive); in experiment [4] it was 0.55 (inactive); in [5], -2.35 (inactive); in [6], 0.35 (inactive); in experiment [7] it was 0.345. Besides, the z-score in experiment [8] was 1.45 (inactive); in experiment [9], 0.557 (inactive); in [10], 0.557; in experiment [11], 0.631; in experiment [12], -0.367; in experiment [13] it was 0.432. Also, the z-score in experiment [14] is -0.0388; in experiment [15], -0.198; in [16], 2.21; in [17], 0.0249 (inactive); in experiment [18] it was -0.736; in experiment [19], -0.419. Further, the z-score in experiment [20] is 0.477 (inactive). The same compound had a composite z-score in experiment [2] of 0.315.
For the compound `C=CC[C@@H]1C=C[C@H](ON=Cc2ccc(C(=O)N3[C@H](c4ccc(C)cc4)[C@@H](C)CC[C@H]3C(=O)OC)cc2)[C@@H](CO)O1`, the z-score in experiment [1] is 0.69 (inactive); in experiment [3], 2.78 (inactive); in experiment [4] it was 0.852 (inactive); in [5], -0.273 (inactive); in experiment [6], 0.637 (inactive); in experiment [7], -1.15. The z-score in experiment [8] is -0.428 (inactive); in experiment [9], 0.569 (inactive); in experiment [10], -0.0942; in [11] it was 0.319; in [12], -0.361; in experiment [13], -0.431. Further, the z-score in [14] is -0.581; in experiment [15] it was -1.4; in [16], -1.67; in experiment [17], -0.0052 (inactive); in experiment [18], 0.634; in experiment [19] it was -0.434. In experiment [20], the z-score is -0.299 (inactive). This compound displayed a composite z-score in [2] of -0.0945.
Turning to `C#CCCCON=C1C[C@@H](O)[C@@H](O)[C@@H]2[C@@H]3C(=O)N(Cc4ccccc4)C(=O)[C@@H]3CC[C@H]12`, the z-score in experiment [1] was 0.362 (inactive); in [3], 1.38 (inactive); in experiment [4] it was -0.506 (inactive); in experiment [5], 0.659 (inactive); in experiment [6], -1.29 (inactive); in experiment [7] it was 0.69. Also, the z-score is 0.162 (inactive) in [8]; 0.196 (inactive) in experiment [9]; -0.36 in [10]; 0.416 in experiment [11]; 0.798 in experiment [12]; -0.969 in [13]. The z-score is 0.772 in experiment [14]; 0.477 in [15]; 0.843 in experiment [16]; 0.381 (inactive) in [17]; 0.379 in experiment [18]; -0.901 in [19]. Besides, the z-score in [20] is 0.97 (inactive). The compound further registered a composite z-score in experiment [2] of -0.111.
For `COC(=O)c1c(CC[C@@H](CO)NC(=O)N[C@H](Cc2ccccc2)Cn2cc(-c3ccccc3N)nn2)oc(C(C)=O)c1C(=O)OC`, the z-score was 0.144 (inactive) in experiment [1]; 29.7 (active) in experiment [3]; 15.5 (active) in experiment [4]; 0.845 (inactive) in experiment [5]; 1.73 (inactive) in [6]; 0.211 in [7]. Also, the z-score in experiment [8] was -2.69 (inactive); in experiment [9], 0.681 (inactive); in experiment [10] it was 1.74; in experiment [11], 0.238; in experiment [12] it was 0.475; in [13], 0.169. The z-score is -0.0234 in experiment [14]; 0.229 in [15]; -0.864 in [16]; -0.474 (inactive) in experiment [17]; -0.415 in experiment [18]; 0.65 in experiment [19]. Further, the z-score in experiment [20] is -0.0935 (inactive). Also, in experiment [2], the composite z-score turned out to be 0.5.
